# Data taken from PubChem BioAssay (NCATS).
# Records with an inconclusive call do not appear. Active and inactive are the calls of the source. Calls come from the whole dose curve; as a rule, active = well fitted inhibition curve with a large enough effect; inconclusive = small, poorly fitted or top-dose-only effect; inactive = flat fitted curve, though single readings scatter.
# Biological target: Lysine-specific demethylase 5B (Homo sapiens) (UniProt Q9UGL1)
# Assay: Optimization screen for KDM5B Histone Demethylases FDH coupled qHTS against the LOPAC library (AID 1347166); note: 0% is about no effect
# Conditions: KDM5B demethylation, FDH-coupled NADH fluorescence (FDH is formaldehyde dehydrogenase); series mostly up to 57.5 µM; activity, negative = inhibition: at the top concentration
# How it was run: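 KDM5BDeltaAP (200nM final) in 50mM HEPES pH 7.5, 0.01% Tween-20 was preincubated with compound for 10 min at room temperature. A substrate mix of 12.5uM H3K4Me3, 25uM a-ketoglutarate, ascorbate, Fe2+, NAD+ and formaldehyde dehydrogenase was then added. NADH fluorescence (340/450 nm) was read initially and after 30 min.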
# Lysine-specific demethylase 5B (Homo sapiens), sequence (Q9UGL1 whole entry, looked up): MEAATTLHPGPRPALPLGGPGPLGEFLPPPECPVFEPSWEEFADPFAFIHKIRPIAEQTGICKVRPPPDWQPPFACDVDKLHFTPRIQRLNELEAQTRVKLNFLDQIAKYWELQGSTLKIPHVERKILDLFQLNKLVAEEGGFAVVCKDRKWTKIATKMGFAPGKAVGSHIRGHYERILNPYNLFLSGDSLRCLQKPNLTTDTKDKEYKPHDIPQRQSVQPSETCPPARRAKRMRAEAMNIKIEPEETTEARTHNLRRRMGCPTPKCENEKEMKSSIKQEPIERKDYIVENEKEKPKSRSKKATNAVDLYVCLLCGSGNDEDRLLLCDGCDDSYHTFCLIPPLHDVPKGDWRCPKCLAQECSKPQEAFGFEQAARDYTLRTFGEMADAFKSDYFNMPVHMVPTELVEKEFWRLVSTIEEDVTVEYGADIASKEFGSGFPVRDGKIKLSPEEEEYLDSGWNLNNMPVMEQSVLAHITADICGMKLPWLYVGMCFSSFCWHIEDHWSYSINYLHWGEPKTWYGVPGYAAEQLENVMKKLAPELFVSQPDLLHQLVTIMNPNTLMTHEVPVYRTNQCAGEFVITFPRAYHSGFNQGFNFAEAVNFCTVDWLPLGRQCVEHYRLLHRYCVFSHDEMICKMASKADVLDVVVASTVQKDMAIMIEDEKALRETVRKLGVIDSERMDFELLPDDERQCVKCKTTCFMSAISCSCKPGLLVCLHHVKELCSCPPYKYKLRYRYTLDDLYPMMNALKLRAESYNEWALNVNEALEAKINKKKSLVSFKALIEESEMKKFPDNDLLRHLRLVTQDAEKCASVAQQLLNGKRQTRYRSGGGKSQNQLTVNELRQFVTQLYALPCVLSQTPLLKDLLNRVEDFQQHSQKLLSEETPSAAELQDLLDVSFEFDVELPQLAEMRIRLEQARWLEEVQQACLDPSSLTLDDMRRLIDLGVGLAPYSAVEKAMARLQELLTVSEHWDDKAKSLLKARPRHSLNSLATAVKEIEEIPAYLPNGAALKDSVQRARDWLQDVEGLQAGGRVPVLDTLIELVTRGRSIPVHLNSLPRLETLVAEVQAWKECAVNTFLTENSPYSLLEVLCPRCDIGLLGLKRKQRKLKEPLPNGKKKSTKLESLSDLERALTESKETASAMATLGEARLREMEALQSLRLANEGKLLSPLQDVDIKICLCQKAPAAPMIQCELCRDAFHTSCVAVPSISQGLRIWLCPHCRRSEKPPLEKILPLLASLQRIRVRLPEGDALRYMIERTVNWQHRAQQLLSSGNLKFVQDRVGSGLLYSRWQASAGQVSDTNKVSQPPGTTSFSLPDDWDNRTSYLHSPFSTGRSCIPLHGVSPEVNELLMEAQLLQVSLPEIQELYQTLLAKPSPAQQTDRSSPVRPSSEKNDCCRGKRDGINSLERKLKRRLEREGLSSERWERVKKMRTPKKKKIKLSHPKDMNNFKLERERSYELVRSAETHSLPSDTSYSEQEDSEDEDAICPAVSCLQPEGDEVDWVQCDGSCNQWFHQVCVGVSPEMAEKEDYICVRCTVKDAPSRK
row,SMILES,"activity, negative = inhibition"
1,NC(=O)C1=CN(C2OC(COP(=O)(O)OP(=O)(O)OC[C@H]3O[C@@H](n4cnc5c(N)ncnc54)[C@H](OP(=O)(O)O)[C@@H]3O)C(O)C2O)C=CC1 (stereo partly specified),-15.5% (inactive)
2,CC(C)NCC(O)COc1cccc2ccccc12 (stereo unspecified),-26.5% (inactive)
3,Nc1nc(Cl)nc2c1ncn2[C@@H]1O[C@H](COP(=O)(O)OP(=O)(O)OP(=O)(O)O)[C@@H](O)[C@H]1O,-8.13% (inactive)
4,Nc1nc(SCc2ccc([N+](=O)[O-])cc2)c2ncn([C@@H]3O[C@H](CO)[C@@H](O)[C@H]3O)c2n1,-6.62% (inactive)
5,NCCCCCCCCCCN,1.24% (inactive)
6,O=C(O)CC[C@@H](C(=O)O)N1C(=O)c2ccccc2C1=O,-9.88% (inactive)
7,CC(C)ON([C@@H](C(=O)NO)C(C)C)S(=O)(=O)c1ccc(-c2ccccc2)cc1,-21.3% (inactive)
8,Nc1ncnc2c1c(I)cn2[C@@H]1C[C@H](N)[C@@H](O)[C@H]1O,-16% (inactive)
9,CCCCCCCCCCCCCCCC(=O)NCC(COP(=O)([O-])OCC[N+](C)(C)C)OCC (stereo unspecified),-3.81% (inactive)
10,C#C[C@]1(O)CC[C@H]2[C@@H]3CCC4=Cc5oncc5CC4(C)[C@H]3CCC21C (stereo partly specified),-2.3% (inactive)
11,O=C(O)[C@@H]1C[C@H](C(=O)O)N1,5.51% (inactive)
12,Cc1cc2c(cc1Cl)N(C(=O)Nc1ccc(Oc3cccnc3C)nc1)CC2,-18.3% (inactive)
13,N=c1ccn2c(n1)O[C@H]1[C@H](O)[C@@H](CO)O[C@H]12,-3.04% (inactive)
14,O=c1[nH]c2cc(C(F)(F)F)ccc2n1-c1cc(C(F)(F)F)ccc1O,-12.6% (inactive)
15,C[N+](C)(C)CCOP(=O)(O)OP(=O)([O-])OC[C@H]1O[C@@H](n2ccc(N)nc2=O)[C@H](O)[C@@H]1O,-0.67% (inactive)
16,C#CCN1C(C)=C(C(=O)OC)C(c2cccc([N+](=O)[O-])c2)C(C(=O)OCC)=C1C (stereo unspecified),-18.5% (inactive)
